Whole data set: some 68,000 sequences, median “fluorescence intensity (a.u.)” near 9,100, cut for the highest 2% near 16,000. The sample holds the highest values, similar sequences and a random draw of the others, so the mix is not that of the screen.
These sequences were tested against OsWRKY34 (Oryza sativa, UniProt Q0JBA9 1-250) (assay: protein-binding microarray (RPBM); PBS, 2% BSA, 51.3 ng/ul salmon testes DNA, 50 uM zinc acetate, 200 nM TF, 25 C, 1 h; high values mean tight binding). Conditions: protein: recombinant; tags: N-terminal polyhistidine and DsRed monomer fusion (pET32a); label: CyDye5-dUTP incorporated in the synthesized complementary strand; 3' TTTTT single-stranded linker to array surface; dsDNA, one strand shown.
Method in brief: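 Using Ni–NTA, transcription factors fused N-terminally to polyhistidine and DsRed were purified after expression in E. coli BL21-CodonPlus. These were incubated at 200 nM with a blocked, double-stranded custom Agilent array for 1 h at 25 °C in a buffer containing 50 µM zinc acetate, and the array was washed. The binding signal is per-feature fluorescence intensity (arbitrary units) on an Axon 4000B scanner.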

Sequence of OsWRKY34 (Q0JBA9 entry or part of it): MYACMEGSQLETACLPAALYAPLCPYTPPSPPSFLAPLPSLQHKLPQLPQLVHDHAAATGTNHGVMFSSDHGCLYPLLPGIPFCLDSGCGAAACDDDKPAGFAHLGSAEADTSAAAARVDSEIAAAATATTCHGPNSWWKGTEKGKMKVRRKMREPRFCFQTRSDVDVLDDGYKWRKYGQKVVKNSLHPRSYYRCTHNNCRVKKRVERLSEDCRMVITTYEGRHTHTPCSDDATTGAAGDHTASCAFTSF

In order of rising binding signal:
1. AACTTTTTGATATACGCTCGATCATTCATCTTATTGAATACGGAGTCACCTAGTGCAG  8030 fluorescence intensity (a.u.)
2. GGCTTTGTATTTTGGTGTTGAGTCCCTTCCATACAAGAACCGGAGTCACCTAGTGCAG  8040 fluorescence intensity (a.u.)
3. AACCTCCACACACCCGCTCATACTACAAGCTAGGTAATCACGGAGTCACCTAGTGCAG  8040 fluorescence intensity (a.u.)
4. GGCAATCCGGTGCTCCTTGTCTGAACTCTCTCAATCTCAACGGAGTCACCTAGTGCAG  8040 fluorescence intensity (a.u.)
5. GCCACGAGTTCCACGGCCGCGGCGTCGTCGTCGTCGTCGTCGGAGTCACCTAGTGCAG  8090 fluorescence intensity (a.u.)
6. GACACATGAACTTTCAATTTTTCTATCACATCGTTCTAATCGGAGTCACCTAGTGCAG  8150 fluorescence intensity (a.u.)
7. ACCACCGCCGCGGCGGCGTCGCCCACGCCGTGCCGCCCCGCGGAGTCACCTAGTGCAG  8160 fluorescence intensity (a.u.)
8. AGCGTCGCTGCCATCATCGCCGTCGCGTCGCTCGTCGCCGCGGAGTCACCTAGTGCAG  8220 fluorescence intensity (a.u.)
9. GTCTCCGCCATCGTTGTCGCCGTCGCCTCGCGCCACCACGCGGAGTCACCTAGTGCAG  8230 fluorescence intensity (a.u.)
10. AATCTACAAGATATATAACTAGATGTGTGGTGGGTTGAAACGGAGTCACCTAGTGCAG  8280 fluorescence intensity (a.u.)
11. GGCTGCCCGCTCCTACATCCACATGCATGCTTCACACTGCCGGAGTCACCTAGTGCAG  8330 fluorescence intensity (a.u.)
12. AGTTTTTGCTTGTAACGTTTCACCACTCGTCTTATTCAAACGGAGTCACCTAGTGCAG  8340 fluorescence intensity (a.u.)
13. GTATACCTGCGCGTATACGGATGTTTTCGGCGTACATTAACGGAGTCACCTAGTGCAG  8390 fluorescence intensity (a.u.)
14. CCCCTCGCCGCCCTCTCTCTCACAGTCTCACGCATCCCATCGGAGTCACCTAGTGCAG  8440 fluorescence intensity (a.u.)
15. TTAATTTTTTTCTCATTTGTGCGTCCTATGGTCAAGCGTCCGGAGTCACCTAGTGCAG  8490 fluorescence intensity (a.u.)
16. AATTAGTTCCTGGACTTTGTGTATTACTAGTACTACTCCACGGAGTCACCTAGTGCAG  8570 fluorescence intensity (a.u.)
17. TCTCCCTTTCATTTTTATGTATGTTGGAATTATTTTTGTTCGGAGTCACCTAGTGCAG  8590 fluorescence intensity (a.u.)
18. ACGCGGCCGCCGAGCTGGACTCCTCATCCCCAGCTTCGCTCGGAGTCACCTAGTGCAG  8600 fluorescence intensity (a.u.)
19. CGCACCACCACCACCATTTCCACGCCCCTCTCTCCATTCCCGGAGTCACCTAGTGCAG  8680 fluorescence intensity (a.u.)
20. AACAGCCTGTTTTTGTGTGTTTTTTTCGTAAGTAATTAGTCGGAGTCACCTAGTGCAG  8760 fluorescence intensity (a.u.)
21. CGCCACCATCGCTGCGCCGCCATCGCCACCACCGCAGCCGCGGAGTCACCTAGTGCAG  8840 fluorescence intensity (a.u.)
22. TGACGCCGTTGGTTTTTTTAAACATGTTTGACCATTCGTCCGGAGTCACCTAGTGCAG  8990 fluorescence intensity (a.u.)
23. TTTTTTGGTTGTTGATATGATGTTCTTTTTTCCTCATTCTCGGAGTCACCTAGTGCAG  8990 fluorescence intensity (a.u.)
24. AATTCCGGCCCAATAGTCACTTGTGTTGGCCACTTCGCCTCGGAGTCACCTAGTGCAG  9010 fluorescence intensity (a.u.)
25. GTTCATCAATCTACTGTACTGGCCTCCTTCTCAGCTCTCACGGAGTCACCTAGTGCAG  9300 fluorescence intensity (a.u.)
26. TACATGTGGGTCCCATGGGTTTTATTATCTTTTTCGGATCCGGAGTCACCTAGTGCAG  9360 fluorescence intensity (a.u.)
27. GTGGAGCTATACCTTCTACTCTCAGCAATTGTCCTTTAGACGGAGTCACCTAGTGCAG  9460 fluorescence intensity (a.u.)
28. CACCTCCCCGCCCACCATTCCCACTTTCGCCCACACACACCGGAGTCACCTAGTGCAG  9570 fluorescence intensity (a.u.)
29. CCCGTGTCTTGTGTGTTTCCATTCTCGCGAACCTTCCACACGGAGTCACCTAGTGCAG  9910 ± 264 fluorescence intensity (a.u.)
30. CTCCGCCTCGCGCCGTTGTCGCCGTCGCCTCGCGCCGCCACGGAGTCACCTAGTGCAG  10100 fluorescence intensity (a.u.)
31. TAACGCCGTTTACCTTTTAACAAACGTTTTACCTTTCGTTCGGAGTCACCTAGTGCAG  10400 fluorescence intensity (a.u.)
32. TTAGTTGTTACCTTTGTCTCCTTCGTTGATCCATTGAAAGCGGAGTCACCTAGTGCAG  10500 fluorescence intensity (a.u.)
33. TATTTGATCCCGTTTTTTAAAATCGAGCTTACCGTTTGACCGGAGTCACCTAGTGCAG  10500 fluorescence intensity (a.u.)
34. GATTCATCGATCTTTTACGAGTACTATTTTTGTGATTATTCGGAGTCACCTAGTGCAG  11300 fluorescence intensity (a.u.)
35. TGACTCTATTTTTTCCTTCGGTCTGCTGTCTGCACTCTGGCGGAGTCACCTAGTGCAG  11300 fluorescence intensity (a.u.)
36. GACACACGATTTCTTAAGGCTCATACTTTATGCTTGTCTACGGAGTCACCTAGTGCAG  11300 fluorescence intensity (a.u.)
37. CGTAGGCCACGCCACCTCACCCTGTTGACCGAGTCAAACCCGGAGTCACCTAGTGCAG  11900 fluorescence intensity (a.u.)
38. CAATTATCCTCTGTGCTGTTTGACATTTTCTTGGTTAGTGCGGAGTCACCTAGTGCAG  12000 fluorescence intensity (a.u.)
39. CGCTCCACCACCCGCCCGCTCGCCCATTTCCTCTCCCTTTCGGAGTCACCTAGTGCAG  12300 fluorescence intensity (a.u.)
40. GCGCTTCTGACCACCACGTGCATTTCCATTTCCCGCTGCACGGAGTCACCTAGTGCAG  12700 fluorescence intensity (a.u.)
41. CTTCCCTAAATGTTTAACGCCATTGACTTTTTTAAACATGCGGAGTCACCTAGTGCAG  12900 fluorescence intensity (a.u.)
42. GCCCCATCCACCGCACCACACGTCTCTTTTTTTCGCGACTCGGAGTCACCTAGTGCAG  14600 fluorescence intensity (a.u.)
43. TGTCTAGCTGCTCCGACCAGTCAACCGTTGAACGTTGACTCGGAGTCACCTAGTGCAG  14700 fluorescence intensity (a.u.)
44. TCGTCGGCGTCGCGTTCACGGCCGCCGTGGCCGTGGCCGTCGGAGTCACCTAGTGCAG  16500 fluorescence intensity (a.u.)
45. CTGCCATCGCGTCGGCGTCGCGCCGCTGCCGTTGACCGTGCGGAGTCACCTAGTGCAG  16700 fluorescence intensity (a.u.)
46. TGCTCGGACCATTCCCCGCCCACCATCGCTGCACACTTTTCGGAGTCACCTAGTGCAG  17200 fluorescence intensity (a.u.)
47. GGTTGACCGTAGTCAACTCGCCACGTTGACTAGAACCGAGCGGAGTCACCTAGTGCAG  17900 fluorescence intensity (a.u.)
48. CTTCCCTAAATGTTTGACGCCGTTGACTTTTCTAAACATGCGGAGTCACCTAGTGCAG  18600 fluorescence intensity (a.u.)
49. CGCTGACCACGTTGACCATCTTCCATTTCTTCCCCTCGCCCGGAGTCACCTAGTGCAG  18600 fluorescence intensity (a.u.)
50. CCCATCGCATCTTTCCCACTCGCCCCACGCCCGCACGTCTCGGAGTCACCTAGTGCAG  18800 fluorescence intensity (a.u.)
51. CGTTGTCGCCACCACCACCGCCGCCGTCGCCACAACTCCGCGGAGTCACCTAGTGCAG  20500 fluorescence intensity (a.u.)
52. ATGACGCCGTTGACTTTTTAACAAACGTTTGACCATTCGTCGGAGTCACCTAGTGCAG  21700 fluorescence intensity (a.u.)
53. TGTTTGACGCCGTTGACTTTTTTAAACATGTTTGACCATTCGGAGTCACCTAGTGCAG  34200 fluorescence intensity (a.u.)
54. AATGTTTGACGCCGTTGACTTTTTTAAACATGTTTGACCACGGAGTCACCTAGTGCAG  42500 fluorescence intensity (a.u.)
